A short description of experiment [1]: Wnt pathway potentiators raising nuclear beta-catenin – imaging, WNT3A-conditioned medium, mouse C2C12, NPC library, primary screen (AID 1117326; in the data active = nuclear beta-catenin stimulation mostly above about 4.2%, no sharp cut-off; inactive = mostly below about 10%; note: reference of the scale not given here). To be noted: stronger effect = higher value.
Experiment [2] in a line: stimulators of insulin release from INS-1E, primary screen, cell-based, 5 mM glucose, NPC library (AID 1117329;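 active = compound raises insulin release from rat beta cells at 5 mM glucose, no numeric limit stated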; note: reference of the scale not given here). To be noted: rat INS-1E insulin secretion, at 10 µM, stronger effect = higher value.
Experiment [3] in a line: growth inhibition of GSK3B-pretreated HCT116 cells – cell-based, CellTiter-Glo, 0.2 to 20 µM (AID 1117336;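 active = compounds lowering colon cancer cell viability after pretreatment blocking the GSK3B kinase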). To be noted: HCT116 viability after GSK3B inhibitor, at 20 µM, stronger effect = higher value. Background: Cellular ATP, detected with luciferase, serves as a proxy for viable cell number.
A short description of experiment [4]: inhibition of endothelial tube formation, primary screen, imaging, VEGF stimulated, CD31 staining, tube area, NPC library (AID 1117340). Conditions: VEGF-stimulated ADSC/ECFC co-culture, at 10 µM, stronger effect = higher value.
Experiment [5] can be described thus: GLP1 release stimulators, primary, NCI-H716, NPC library (AID 1117341;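 active = compound raises GLP1 secretion from the human gut endocrine cells, with no numeric limit stated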; note: reference of the scale not given here). To be noted: NCI-H716 cells, at 10 µM, stronger effect = higher value.
A short description of experiment [6]: HCT116 colon cancer cell growth inhibition, primary screen, CellTiter-Glo luminescence, NPC library (AID 1117342;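 active = compounds that lower survival of HCT116 colon cancer cells in the luminescence readout, no numeric limit stated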). To be noted: at 20 µM (top of the series).
Experiment [7] is described as follows: reduced SW480 viability measured with CellTiter-Glo, NPC library, primary (AID 1117343;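 active = compounds that lower viability of the colon cancer cells in the luminescence readout, with no numeric limit stated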). Conditions: CellTiter-Glo luminescence; at 20 µM (top of the series).
A short description of experiment [8]: NPC library primary testing for decreased DLD-1 cell viability via CellTiter-Glo (AID 1117346;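 active = compounds that lower survival of DLD-1 colon cancer cells in the luminescence readout, no cutoff given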). To be noted: DLD-1 viability, CellTiter-Glo luminescence; at 20 µM (top of the series).

Structures are written as SMILES. Active and inactive are the calls of the source.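 Rule for the calls, unless noted: active = compound that reduces growth-factor-driven endothelial tube area in a mixed cell culture, no cutoff stated; inactive = the rest.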

Regarding `CCCCCCCCCCC(CO)CCCCCCCC` (stereo unspecified), the nuclear beta-catenin stimulation was -0.6% (inactive) in experiment [1] (at 10 µM) and -0.4% in experiment [1] (stimulation, at 2 µM). In addition, the insulin secretion stimulation in experiment [2] was -0.5% (inactive). Also, in experiment [3], the viability decrease was 11.5% (inactive). Also, the tube area decrease in experiment [4] was -3.9% (inactive). In addition, in experiment [5], the GLP1 secretion stimulation is -4% (inactive). The inhibition of viability in experiment [6] is 5.07% (inactive). For the same compound, the viability decrease (inhibition) was 14.5% (inactive) in experiment [7] and -17.6% (inactive) in experiment [8].

As to `CC[C@@]1(c2ccccc2)NC(=O)N(C)C1=O`, the nuclear beta-catenin stimulation in experiment [1] (at 10 µM) was 0.1% (inactive); in experiment [1] (stimulation, at 2 µM), 0.6%. In addition, the insulin secretion stimulation in experiment [2] was -0.2% (inactive). In addition, the viability decrease in experiment [3] is 2.35% (inactive). Besides, the tube area decrease in experiment [4] was 0.1% (inactive). Further, the GLP1 secretion stimulation in experiment [5] is -0.6% (inactive). Further, the inhibition of viability in experiment [6] was -10.2% (inactive). Besides, the viability decrease (inhibition) in experiment [7] was 11.6% (inactive); in experiment [8], -9.4% (inactive).

For `Cc1cc(=O)oc2cc(O[C@@H]3SC[C@@H](O)[C@H](O)[C@H]3O)ccc12`, the nuclear beta-catenin stimulation in experiment [1] (at 10 µM) is -0.2% (inactive); in experiment [1] (stimulation, at 2 µM), -1.9%. The insulin secretion stimulation in experiment [2] is 1.1% (inactive). For the same compound, the viability decrease in experiment [3] was -1.3% (inactive). Also, the tube area decrease in experiment [4] was 13.6% (inactive). The GLP1 secretion stimulation in experiment [5] was 3.6% (inactive). In addition, the inhibition of viability in experiment [6] is -1.1% (inactive). Besides, the viability decrease (inhibition) in experiment [7] is -15.9% (inactive); in experiment [8], 15.4% (inactive).

In the case of `CC(C(=O)O)c1ccc(/C=C2\CCCCC2=O)cc1` (stereo unspecified), the nuclear beta-catenin stimulation is 0% (inactive) in experiment [1] (at 10 µM) and -1.5% in experiment [1] (stimulation, at 2 µM). In experiment [2], the insulin secretion stimulation is 0% (inactive). For the same compound, the viability decrease in experiment [3] is 5.4% (inactive). The tube area decrease in experiment [4] is 0.5% (inactive). In experiment [5], the GLP1 secretion stimulation was 2.1% (inactive). The inhibition of viability in experiment [6] is -19.6% (inactive). The values for the viability decrease (inhibition) in experiment [7] and in experiment [8] were 25.5% (inactive) and -23.7% (inactive), respectively.

Consider `O=C(O)[C@@H]1C(=CCO)O[C@@H]2CC(=O)N12`, for which the nuclear beta-catenin stimulation in experiment [1] (at 10 µM) is 1.3% (inactive); in experiment [1] (stimulation, at 2 µM), 0.6%. Moreover, in experiment [2], the insulin secretion stimulation is 2.2% (inactive). In addition, the viability decrease in experiment [3] was 16.4% (inactive). Besides, the tube area decrease in experiment [4] is 0.5% (inactive). The GLP1 secretion stimulation in experiment [5] is -1.2% (inactive). For the same compound, the inhibition of viability in experiment [6] is 18.5% (inactive). Also, the results for the viability decrease (inhibition) in experiment [7] and in experiment [8] were 26% (inactive) and -7.7% (inactive), respectively.

Take `CCNC(=O)NCc1cccc(Cl)c1`: the nuclear beta-catenin stimulation was -1.7% (inactive) in experiment [1] (at 10 µM) and -0.5% in experiment [1] (stimulation, at 2 µM). The insulin secretion stimulation in experiment [2] was 2.2% (inactive). Further, the viability decrease in experiment [3] is -2% (inactive). The tube area decrease in experiment [4] was 13.7% (inactive). Also, the GLP1 secretion stimulation in experiment [5] was -2.9% (inactive). Besides, the inhibition of viability in experiment [6] is 1.1% (inactive). For the same compound, the viability decrease (inhibition) in experiment [7] was 1.2% (inactive); in experiment [8], -6.8% (inactive).

On to `CC(C)C[C@@H](N)C(=O)O`, for which the nuclear beta-catenin stimulation in experiment [1] (at 10 µM) is 3.4% (inactive); in experiment [1] (stimulation, at 2 µM) it was 1.7%. In addition, in experiment [2], the insulin secretion stimulation is -0.8% (inactive). Besides, the viability decrease in experiment [3] is -7.15% (inactive). The tube area decrease in experiment [4] was 11.2% (inactive). In addition, in experiment [5], the GLP1 secretion stimulation was 0.3% (inactive). Besides, the inhibition of viability in experiment [6] was 9.1% (inactive). Besides, the figures for the viability decrease (inhibition) in experiment [7] and in experiment [8] were 3.6% (inactive) and -1.8% (inactive), respectively.

Regarding `CCN(CC)C(=O)C1CN2CCc3cc(OC)c(OC)cc3C2CC1OC(C)=O` (stereo unspecified), the nuclear beta-catenin stimulation in experiment [1] (at 10 µM) is -1.5% (inactive); in experiment [1] (stimulation, at 2 µM) it was 1.3%. The insulin secretion stimulation in experiment [2] was 3.5% (inactive). Also, the viability decrease in experiment [3] is -0.1% (inactive). Also, the tube area decrease in experiment [4] was 1.2% (inactive). Besides, the GLP1 secretion stimulation in experiment [5] was 10.9% (inactive). The inhibition of viability in experiment [6] was 17.1% (inactive). Moreover, the results for the viability decrease (inhibition) in experiment [7] and in experiment [8] were 6.1% (inactive) and -4.5% (inactive), respectively.

`CCOC(=O)C(=O)c1csc(NC=O)n1`: the nuclear beta-catenin stimulation in experiment [1] (at 10 µM) is -0.7% (inactive); in experiment [1] (stimulation, at 2 µM), -0.8%. Also, in experiment [2], the insulin secretion stimulation is 2.4% (inactive). For the same compound, in experiment [3], the viability decrease is -15.5% (inactive). For the same compound, the tube area decrease in experiment [4] was -9.4% (inactive). The GLP1 secretion stimulation in experiment [5] was -2% (inactive). For the same compound, the inhibition of viability in experiment [6] is 1.1% (inactive). The viability decrease (inhibition) in experiment [7] is -10.2% (inactive); in experiment [8], 7.8% (inactive).

Regarding `Cc1cccc(C)c1NC(=O)CN(CC(=O)O)CC(=O)O`, the nuclear beta-catenin stimulation in experiment [1] (at 10 µM) is 0.4% (inactive); in experiment [1] (stimulation, at 2 µM) it was 0.2%. For the same compound, in experiment [2], the insulin secretion stimulation is -2.1% (inactive). Moreover, in experiment [3], the viability decrease was -0.05% (inactive). Moreover, the tube area decrease in experiment [4] is -22.7% (inactive). For the same compound, the GLP1 secretion stimulation in experiment [5] is 1.6% (inactive). Besides, the inhibition of viability in experiment [6] was 2.2% (inactive). In addition, the viability decrease (inhibition) in experiment [7] is 43.5% (inactive); in experiment [8] it was 8.9% (inactive).

In the case of `CN(C)CCN(Cc1ccsc1)c1ccccn1`, the nuclear beta-catenin stimulation in experiment [1] (at 10 µM) is -1.6% (inactive); in experiment [1] (stimulation, at 2 µM), 1.7%. The insulin secretion stimulation in experiment [2] is 1.3% (inactive). The viability decrease in experiment [3] is 4.6% (inactive). Moreover, the tube area decrease in experiment [4] was -14.7% (inactive). Moreover, the GLP1 secretion stimulation in experiment [5] was -2.8% (inactive). The inhibition of viability in experiment [6] was 5.1% (inactive). Further, the viability decrease (inhibition) in experiment [7] is -0.5% (inactive); in experiment [8] it was -3.9% (inactive).

On to `C#C[C@]1(O)CC[C@@H]2[C@@H]3CCC4=CCCC[C@@H]4[C@H]3C(=C)C[C@@]21CC`, for which the nuclear beta-catenin stimulation was 1% (inactive) in experiment [1] (at 10 µM) and -0.9% in experiment [1] (stimulation, at 2 µM). Moreover, the insulin secretion stimulation in experiment [2] is -1.9% (inactive). In experiment [3], the viability decrease was 99.1% (active). For the same compound, the tube area decrease in experiment [4] is 55.3% (active). Also, in experiment [5], the GLP1 secretion stimulation was -7.2% (inactive). Further, the inhibition of viability in experiment [6] is 99% (active). In addition, the values for the viability decrease (inhibition) in experiment [7] and in experiment [8] were 102% (active) and 101% (active), respectively.

`NC[C@@H]1O[C@H](O[C@H]2[C@H](O)[C@H](O[C@H]3[C@@H](O)[C@H](N)C[C@H](N)[C@H]3O[C@H]3O[C@H](CN)[C@H](O)[C@H](O)[C@H]3N)O[C@@H]2CO)[C@@H](N)[C@@H](O)[C@@H]1O`: the nuclear beta-catenin stimulation in experiment [1] (at 10 µM) is -0.3% (inactive); in experiment [1] (stimulation, at 2 µM), 0.4%. In addition, the insulin secretion stimulation in experiment [2] is 3.2% (inactive). Also, the viability decrease in experiment [3] was -8.9% (inactive). Moreover, in experiment [4], the tube area decrease is -22.4% (inactive). Besides, the GLP1 secretion stimulation in experiment [5] is 63.5% (active). Moreover, the inhibition of viability in experiment [6] was 9% (inactive). In addition, the viability decrease (inhibition) in experiment [7] is 31.1% (inactive); in experiment [8], 5% (active).

With `Nc1ccc(C(=O)N2CC3CC(CN(Cc4ccccc4)C3)C2)cc1`, the nuclear beta-catenin stimulation in experiment [1] (at 10 µM) was 3.2% (inactive); in experiment [1] (stimulation, at 2 µM), 0.5%. Moreover, the insulin secretion stimulation in experiment [2] was 0.1% (inactive). Further, in experiment [3], the viability decrease is 1.2% (inactive). In addition, the tube area decrease in experiment [4] is -12.8% (inactive). Moreover, the GLP1 secretion stimulation in experiment [5] is 1.7% (inactive). Also, the inhibition of viability in experiment [6] was 23.2% (inactive). Besides, the viability decrease (inhibition) was 9.4% (inactive) in experiment [7] and 7.3% (inactive) in experiment [8].
